Sampled rows, rich in hits. Any-hit rate of the full collection: about 10%.
ELG1 DNA repair: ELG1-dependent DNA repair inhibition; HEK293T ELG1-luciferase reporter, luminescence, 16 h; DNA damage induced by 5-fluorouridine; Potency, µM (series often up to 46.1 µM), hits mostly inhibitors; actives 2.3% (n = 330,000); AID 504467; also: nearly all actives have a fitted effect of over 55% in size
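DMSO vehicle served as the neutral condition. Each well held 2,000 cells given 5-fluorouridine plus compound; after 16 hr at 37 °C/5% CO2, ONE-Glo was added and luciferase measured 30 min later.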
MCF10A rereplic: induces DNA re-replication in MCF 10a normal breast cells | actives 2.9% (n = 350,000) | Potency, µM (top dose mostly 46.1 µM), actives largely listed as activators | MCF 10A DNA re-replication, Hoechst nuclear intensity, 48 h; also: nearly all actives have a fitted effect of over 50% in size
RORg inh: ROR gamma (mouse) transcription inhibition | P51450 | Drosophila S2 Gal4-RORgamma UAS-luciferase reporter, 20 h | Potency, µM (titrated, usually from 53.6 µM), usual class: inhibitors | actives 5.4% (n = 310,000) | AID 2551; also: nearly all actives have a fitted effect of over 60% in size
Target sequence (P51450 whole entry, looked up, the tested form may be a part): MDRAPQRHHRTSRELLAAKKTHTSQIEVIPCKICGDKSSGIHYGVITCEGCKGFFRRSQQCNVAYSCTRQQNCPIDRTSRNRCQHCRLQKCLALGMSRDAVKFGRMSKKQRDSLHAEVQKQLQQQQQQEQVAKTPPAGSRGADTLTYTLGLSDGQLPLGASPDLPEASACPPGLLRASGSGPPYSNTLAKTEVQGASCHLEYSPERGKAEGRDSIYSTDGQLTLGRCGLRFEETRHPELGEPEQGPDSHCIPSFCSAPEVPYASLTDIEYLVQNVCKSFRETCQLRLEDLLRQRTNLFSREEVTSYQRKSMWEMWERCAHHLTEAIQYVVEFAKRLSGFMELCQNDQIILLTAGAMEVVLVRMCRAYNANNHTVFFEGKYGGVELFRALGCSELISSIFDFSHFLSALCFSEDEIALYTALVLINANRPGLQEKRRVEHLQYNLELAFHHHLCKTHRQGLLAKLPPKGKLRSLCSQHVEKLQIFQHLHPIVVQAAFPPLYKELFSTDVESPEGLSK
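Luciferase reporter read in Schneider cells carrying Gal4-RORγ (mouse) and UAS-Photinus luciferase; cells given compound 1 h before 700 uM copper sulfate induction, then incubated 20 h at ambient temperature.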
Gal4-VP16 FLuc: inhibits Gal4-VP16 luciferase reporter, ROR gamma counter-screen. Drosophila S2 Gal4-VP16 UAS-luciferase, luminescence, 20 h. Potency, µM (doses to about 53.6 µM), usual class: inhibitors. actives 3.5% (n = 310,000). AID 2546;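 also: Gal4-VP16 expression switched on by copper sulfate through the metallothionein promoter; nearly all actives have a fitted effect of over 50% in size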
SW480 rereplic: inducers of DNA re-replication in SW480 colon cancer cells. SW480 DNA re-replication, Hoechst DNA content imaging, 48 h. Potency, µM (doses to about 46.1 µM), most hits filed as activators. actives 1.8% (n = 340,000); also: nearly all actives have a fitted effect of over 55% in size
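Image-based DNA-content assay: after two days of treatment, nuclei were labelled with the DNA dye Hoechst and imaged, and hits were compounds raising the count of nuclei showing high fluorescence intensity.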
Large screens that a line does not name were inactive. Calls follow the shape of the dose curve; as a rule, active = well fitted curve in the direction sought with a large enough effect; inconclusive = small, poorly fitted or top-dose-only effect, or another doubt; inactive = no such curve, though single readings can be large; an effect the other way counts as inactive or inconclusive.

CC(C)CNC(=O)c1cccc(NC(=O)c2ccc3c(c2)C(=O)N(C)C3=O)c1	none
CN(c1ccccc1)S(=O)(=O)c1cccc(NC(=O)CCN2C(=O)C3CCCCC3C2=O)c1 (centres undefined)	none
CCOc1ccc(C2C3=C(CC(C)(C)CC3=O)N(CC(=O)O)C3=C2C(=O)CC(C)(C)C3)cc1OCC	ELG1 DNA repair inconclusive, MCF10A rereplic 0.82µM
CC(C)Oc1cccc(C(=O)NC(=S)Nc2ccc(N3CCN(C)CC3)cc2)c1	RORg inh 5.62µM, Gal4-VP16 FLuc inconclusive
COc1ccc(/C=N/Nc2nc(C)cc(-c3ccccc3)n2)cc1OC	ELG1 DNA repair inconclusive, MCF10A rereplic inconclusive, RORg inh 11µM, Gal4-VP16 FLuc inconclusive, SW480 rereplic inconclusive
Cc1ccc(-n2nc3ccc(N)cc3n2)cc1Cl	ELG1 DNA repair inconclusive, MCF10A rereplic inconclusive
Cc1cc(OCC(=O)Nc2ccc(Br)cc2)cc2c1C(=O)CC(C)(C)O2	ELG1 DNA repair 15µM, MCF10A rereplic inconclusive, SW480 rereplic inconclusive
O=C1N/C(=C/c2ccc(N3CCCC3)cc2)C(=O)N1c1ccccc1	ELG1 DNA repair inconclusive, MCF10A rereplic inconclusive, SW480 rereplic inconclusive
Cc1oc2c(c1C(=O)c1ccc(Cl)cc1)C(=O)C(=O)c1ccccc1-2	MCF10A rereplic 7.3µM, RORg inh 5.6µM, Gal4-VP16 FLuc 6.3µM
Cc1cc([N+](=O)[O-])nn1CC(=O)N/N=C/c1ccccc1O	ELG1 DNA repair inconclusive, RORg inh 2.24µM, Gal4-VP16 FLuc 7.08µM, SW480 rereplic inconclusive
COc1ccc(NC(=O)c2ccccn2)cc1	ELG1 DNA repair inconclusive, RORg inh 7.9µM, Gal4-VP16 FLuc 11µM
COc1ccc(C(=O)NC(=S)Nc2nnn(C)n2)cc1	ELG1 DNA repair inconclusive, RORg inh 5.62µM
CCCN(CCC)C(=S)NC(=O)c1ccc(Cl)cc1Cl	MCF10A rereplic inconclusive, RORg inh 0.28µM, Gal4-VP16 FLuc 0.89µM, SW480 rereplic inconclusive
C=CCNC(=S)NNC(=O)COc1cccc(Cl)c1	RORg inh 1.3µM, Gal4-VP16 FLuc 8.9µM, SW480 rereplic inconclusive
Cc1ccc2cc(C#N)c(N3CCN(C)CC3)nc2c1	none
CCOC(=O)C1CCCN(C(=O)CN2C(=O)/C(=C/c3ccc(OC)cc3)Oc3ccccc32)C1 (centres undefined)	ELG1 DNA repair 23µM, MCF10A rereplic inconclusive
O=C(NC(=S)NNC(=O)c1ccccc1O)c1ccco1	Gal4-VP16 FLuc 3.55µM
CCN1c2ccccc2-c2nc3ccccc3n2C1c1ccco1 (centres undefined)	MCF10A rereplic inconclusive, RORg inh 16µM, Gal4-VP16 FLuc inconclusive, SW480 rereplic inconclusive
Cc1ccc(C2N(c3nccs3)C(=O)C3CCCN32)cc1 (centres undefined)	RORg inh 12.6µM
CCn1c(C)c(CS(=O)(=O)c2ccccc2)[nH]c1=O	MCF10A rereplic 7.3µM, RORg inh inconclusive, Gal4-VP16 FLuc inconclusive, SW480 rereplic 8.2µM
O=C(NC1CCCC1)c1cc(-c2cccc(Cl)c2)on1	ELG1 DNA repair inconclusive
C#CCn1cc(/C=N/NC(=O)c2cc3ccccc3o2)c2ccccc21	MCF10A rereplic inconclusive, RORg inh 18µM, Gal4-VP16 FLuc inconclusive, SW480 rereplic inconclusive
CC(C)=CCOc1c2ccoc2c(OCC=C(C)C)c2oc(=O)ccc12	ELG1 DNA repair 23µM, MCF10A rereplic inconclusive (no result: RORg inh, Gal4-VP16 FLuc)
COc1ccc(N=C2NC(=O)/C(=C/c3ccco3)S2)cc1	ELG1 DNA repair inconclusive, MCF10A rereplic inconclusive, Gal4-VP16 FLuc inconclusive, SW480 rereplic 7.3µM
CC(C)(C)CC(C)(C)N1CNC(=S)NC1	RORg inh 10µM, Gal4-VP16 FLuc inconclusive
CC(=O)Nc1ccc(N2C(C(C)=O)=NN(c3ccc(Cl)cc3)C2c2sccc2C)cc1 (centres undefined)	MCF10A rereplic 23µM, RORg inh inconclusive, Gal4-VP16 FLuc inconclusive, SW480 rereplic inconclusive
CCOc1ccc(N(CC(=O)NC2CC3CCC2C3)S(=O)(=O)c2ccccc2)cc1 (centres undefined)	none
CCOC(=O)/C=C/C(=O)Nc1ccc(S(=O)(=O)N(C)c2ccccc2)cc1	MCF10A rereplic inconclusive, RORg inh inconclusive
Cn1c(CC(=O)Nc2ccccc2F)nnc1SCC(=O)N1CCOCC1	ELG1 DNA repair inconclusive
C=CCn1c(-c2ccccc2OC)n[nH]c1=S	RORg inh 11.2µM, Gal4-VP16 FLuc inconclusive
O=C(Nc1ccc(C(=O)N2CCOCC2)cc1)c1cc(-c2cccnc2)nc2ccc(Br)cc12	ELG1 DNA repair 9.2µM, SW480 rereplic inconclusive
C[C@@H](NC(=O)c1nc[nH]c1C(=O)NCCCCCNC(=O)OC(C)(C)C)c1ccccc1	ELG1 DNA repair inconclusive (no result: RORg inh, Gal4-VP16 FLuc)
Cc1cccc(NC(=S)N2CCOCC2)c1C	RORg inh inconclusive, Gal4-VP16 FLuc inconclusive
Cc1ccc2c(C)ccc(O)c2n1	ELG1 DNA repair inconclusive, MCF10A rereplic 21µM, RORg inh 11µM, Gal4-VP16 FLuc inconclusive
Cc1cccc(OCCCC(=O)Nc2nc3ccccc3[nH]2)c1	ELG1 DNA repair inconclusive, RORg inh 14.1µM
Cc1cccc(C(=O)OC2CCOC2=O)c1C (centres undefined)	none
O=C(Nc1ncccn1)c1ccc([N+](=O)[O-])cc1[N+](=O)[O-]	none (no result: ELG1 DNA repair, RORg inh, Gal4-VP16 FLuc)
COc1ccc(C2CC(C(C)(C)C)=NN2c2ccc(S(N)(=O)=O)cc2)cc1 (centres undefined)	none (no result: RORg inh, Gal4-VP16 FLuc)
C/C(=N\NC(=O)C1CCCC1)c1ccc(Cl)cc1	ELG1 DNA repair inconclusive, RORg inh inconclusive, Gal4-VP16 FLuc inconclusive
CCOC(=O)C1=C(O)/C(=C/c2cn(CC(=O)N3CCCC3)c3ccccc23)SC1=Nc1ccccc1	ELG1 DNA repair 4.11µM, MCF10A rereplic 8.2µM, RORg inh inconclusive, SW480 rereplic inconclusive
Cc1ccc(/C=C2/NC(=O)N(Cc3ccccc3)C2=O)o1	RORg inh inconclusive, Gal4-VP16 FLuc inconclusive, SW480 rereplic inconclusive
OCCC1CN(CCCc2ccccc2)CCN1CCc1ccccc1 (centres undefined)	ELG1 DNA repair inconclusive, MCF10A rereplic 21µM
Cc1ccc(S(=O)(=O)N2CCN(C(=O)COC(=O)c3cnc(C)cn3)CC2)c(C)c1	none (no result: RORg inh, Gal4-VP16 FLuc)
CC(C)([CH2][Sn]([CH2]C(C)(C)c1ccccc1)([CH2]C(C)(C)c1ccccc1)[O][Sn]([CH2]C(C)(C)c1ccccc1)([CH2]C(C)(C)c1ccccc1)[CH2]C(C)(C)c1ccccc1)c1ccccc1	none (no result: ELG1 DNA repair, MCF10A rereplic, SW480 rereplic)
Cc1ccc(NC(=S)N2CCCC(c3nc4ccc(C)cc4[nH]3)C2)c(C)c1 (centres undefined)	Gal4-VP16 FLuc inconclusive
CC(C)C[C@H](NC(=O)c1nc[nH]c1C(=O)N(C)Cc1ccccc1)C(=O)OC(C)(C)C	ELG1 DNA repair inconclusive
NC(=S)n1[nH]c(-c2ccccc2)c(N=Nc2ccccc2C(=O)N2CCOCC2)c1=O	RORg inh 2µM
C[C@H](NC(=O)c1nc[nH]c1C(=O)N[C@@H](C)c1ccccc1)C(=O)OC(C)(C)C	RORg inh 2.8µM, Gal4-VP16 FLuc 6.3µM
COC(=O)C1=C(C)NC2=C(C(=O)c3ccccc32)C1c1cccc(OC)c1 (centres undefined)	MCF10A rereplic inconclusive
Brc1ccc(-c2csc(NNC3=NCCCCC3)n2)cc1	MCF10A rereplic inconclusive, RORg inh 7.08µM, Gal4-VP16 FLuc 14.1µM
Oc1c(Br)cc(/C=N/Nc2ccc(Cl)nn2)cc1Br	none
CCN(CC(=O)NC1CCS(=O)(=O)C1)Cc1nc2c(Br)cc(Br)cc2c(=O)[nH]1 (centres undefined)	none
CSc1ccccc1C(=O)NC1CCCC1	none
Cc1cccc(C(=O)NC(=S)NNC(=O)COc2c(C)cccc2C)c1	MCF10A rereplic inconclusive, RORg inh 13µM, Gal4-VP16 FLuc inconclusive

Screens as filed in PubChem BioAssay.
